Assay outcomes deposited in PubChem BioAssay by several laboratories.
An excerpt weighted towards active compounds, which were near 1.4% of everything screened.
LYPLA1 counter – LYPLA1 (human) inhibition in PME1 counter-screen | O75608 | 320,000 tested, 0.16% active | inhibition, % at 5.9 µM | recombinant LYPLA1, FP-Rh probe fluorescence polarization | AID 2174;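 active means inhibition above the mean of all tested compounds plus 3 SD, set per campaign, cut at about 14% in these data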;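 further: inhibitors block serine hydrolase probe labeling of LYPLA1 so polarization falls; 0% = enzyme with DMSO and 100% = wells lacking LYPLA1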
Target sequence (O75608 whole entry, looked up): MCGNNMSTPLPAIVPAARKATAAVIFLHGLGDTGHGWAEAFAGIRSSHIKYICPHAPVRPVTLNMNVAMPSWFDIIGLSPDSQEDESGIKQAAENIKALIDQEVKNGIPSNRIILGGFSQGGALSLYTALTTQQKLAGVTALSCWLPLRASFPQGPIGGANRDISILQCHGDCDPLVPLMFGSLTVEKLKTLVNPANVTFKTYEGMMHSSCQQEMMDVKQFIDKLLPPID
LANA-H2B inh – blocks KSHV LANA binding to histone H2A/H2B; cell-free LANA-H2A/H2B peptide, fluorescence polarization; inhibition, % (no concentration beside the values); 320,000 tested, 0.6% active; AID 2629; in the data active means inhibition mostly above about 10%, no sharp cut-off; inactive means mostly below about 6.7%
LYPLA2 inh – blocks human lysophospholipase 2, a PME1 counter-screen | recombinant LYPLA2, FP-Rh probe fluorescence polarization | inhibition, % at 5.9 µM | 320,000 tested, 0.38% active | AID 2177;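 active means inhibition above the screen-wide mean plus 3 SD, limit set per campaign, cut at about 26% in these data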;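 further: 0% = LYPLA2 with DMSO and 100% = wells lacking LYPLA2 enzyme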
Target sequence (O95372 whole entry, looked up): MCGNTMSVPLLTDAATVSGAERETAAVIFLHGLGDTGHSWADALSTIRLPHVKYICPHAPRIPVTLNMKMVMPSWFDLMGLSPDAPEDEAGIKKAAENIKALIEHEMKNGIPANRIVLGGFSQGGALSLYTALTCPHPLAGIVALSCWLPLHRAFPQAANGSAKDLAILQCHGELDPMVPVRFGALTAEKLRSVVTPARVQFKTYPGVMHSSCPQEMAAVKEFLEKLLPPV
ZTA counter – blocks Epstein-Barr virus ZTA, an EBNA-1 counter-screen. P03206. ZTA-DNA binding, fluorescence polarization. inhibition, % at 11 µM. 320,000 tested, 0.15% active. AID 2234; in the data active means inhibition above about 33%
EBNA-1 inh – blocks EBNA-1 binding to DNA | inhibition, % at 14.8 µM | EBNA-1 DNA binding, fluorescence polarization | 300,000 tested, 0.34% active; in the data active means inhibition above about 28%
LYPLA1 conf – counter-screen for PME1 inhibitors: confirmation of human LYPLA1 inhibitors; shares compounds with LYPLA1 counter; recombinant LYPLA1, FP-Rh probe fluorescence polarization; inhibition, % at 5.9 µM; 480 tested, 69% active;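 active means mean inhibition across replicates above the hit cutoff set in the primary screen, cut at about 15% in these data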;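 further: loss of FP-Rh probe labeling of LYPLA1 seen as lower polarization; 0% = LYPLA1 with DMSO and 100% = wells lacking LYPLA1 enzyme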
Active calls of the source: *; · = no result shown.

SMILES	LYPLA1 counter	LANA-H2B inh	LYPLA2 inh	ZTA counter	EBNA-1 inh	LYPLA1 conf
C[C@H](CO)N1C[C@H](C)[C@@H](CN(C)S(=O)(=O)c2ccc(F)cc2)Oc2ccc(NC(=O)Nc3ccc(C(F)(F)F)cc3)cc2C1=O	·	-2.4	·	·	·	·
COc1ccc(NC(=O)C2C3C=CC4(O3)C2C(=O)N(CCN2CCCCC2)C4C(=O)NC2CCCC(C)C2C)cc1 (stereo unspecified)	0.9	-7.2	-4.7	-2.3	-22.4	·
COc1ccc(-c2nc(CC(=O)Nc3cccc(S(=O)(=O)NC4=NCCC4)c3)cs2)cc1	16.2*	·	1.8	6.4	·	-1.2
O=C(CN1CCN(C(=O)c2ccco2)CC1)Nc1cc(C(F)(F)F)ccc1Cl	91.2*	2.8	10.7	-4.9	0.5	91.8*
COC(=O)C1CCN(c2c([N+](=O)[O-])cc(C(F)(F)F)cc2[N+](=O)[O-])CC1	31.8*	-6.5	12.2	15.2	0.8	33.5*
CCNC(=S)NNC(=O)Cn1c(=O)c2c(ncn2CCOC)n(Cc2ccccc2)c1=O	40.9*	-1.5	-9.7	-11.0	-4.2	1.3
Cc1cc(SCC(=O)Nc2cccc(S(=O)(=O)NC3=NCCCCC3)c2)nc2ccccc12	19.1*	-0.4	1.1	-0.4	5.6	28.9*
Cc1ccc(C2CC(=O)Oc3cc(O)ccc32)cc1 (stereo unspecified)	22.1*	6.4	22.6	1.3	-9.1	18.5*
COc1ccc(NC(=O)C2CCC(CNc3c(N4CCCCC4)c(=O)c3=O)CC2)cc1OC (stereo unspecified)	17.0*	3.7	1.8	-8.9	9.6	21.0*
COc1ccc(NC(=S)NCCc2c(C)[nH]c3ccc(OC)cc23)cc1	-1.8	-5.3	-4.2	-11.1	7.0	·
Cc1ccc(-n2c(O)c(C=Nc3ccccc3-c3n[nH]c(=S)[nH]c3=O)c3ccccc3c2=O)c(C)c1	14.8*	3.5	-3.9	-5.8	3.9	15.1*
C[C@@H]1O[C@@H](O[C@@H]2C(=O)c3c(O)cc(O)cc3O[C@H]2c2ccc(O)c(O)c2)[C@H](O)[C@H](O)[C@H]1O	-0.8	-0.7	6.1	-7.9	·	·
C=CCn1c(SCC(=O)OCC)nc2cc(C(=O)NCc3ccco3)ccc2c1=O	-8.0	1.3	-13.3	7.3	-7.7	·
Cc1ccc(C(=O)CSc2ccc(-c3ccccc3)nn2)cc1	2.8	1.7	2.3	-2.4	-11.5	·
O=c1[nH][nH]c(C(F)(F)F)c1C=Nc1ccccc1	2.0	-1.5	1.4	-2.3	3.6	·
CCCn1c(SCC(=O)NC2CCCC2)nnc1-c1cccnc1	-1.5	-17.2	2.1	7.1	0.9	·
COc1cc(OC)c(C(=O)N(CCc2ccccc2)Cc2ccccc2)cc1OC	1.6	-2.6	8.1	-20.9	5.8	·
CC1CCN(C(=O)C2CCN(S(=O)(=O)c3cccs3)CC2)CC1	1.3	-0.1	1.8	9.2	-14.4	·
CC(C)NC(=O)c1ccc(COc2ccc(C(C)(C)C)cc2)o1	-1.1	-3.2	-2.8	0.5	-2.9	·
CCc1ccc(N(CC(=O)NCc2ccco2)C(=O)CCC(=O)Nc2nccs2)cc1	-0.8	4.1	1.3	5.0	-6.7	·
COc1ccc(Cc2nnc(SCC(=O)N3CCN(c4ccccc4)CC3)o2)cc1	24.1*	-3.7	-2.3	3.6	-14.3	30.0*
N#Cc1c(NC(=O)CN2CCN(C(=O)c3ccco3)CC2)sc2c1CCCCC2	50.9*	-5.1	17.6	19.0	6.5	55.8*
[O-][n+]1c2ccccc2[n+]([O-])c2cc(O)ccc21	0.1	1.8	2.3	22.2	5.0	·
CSC(=NC#N)N1CCN(C(c2ccccc2)c2ccccc2)CC1	19.6*	6.3	20.8	0.4	-18.5	24.1*
COc1cc(NC(=O)c2cccc(S(=O)(=O)N3CCCCC3)c2)cc(OC)c1OC	·	-6.6	·	·	·	·
Cc1ccsc1C1Nc2ccc3ncccc3c2C2=C1C(=O)CCC2 (stereo unspecified)	27.9*	1.9	0.9	13.3	-3.5	30.6*
CCC(=Nc1ccc(N)cc1)C1=C(O)C(C(=O)OC)C(C)(C)CC1=O (stereo unspecified)	20.6*	3.2	18.9	12.8	1.2	-0.3
CC(=O)Nc1ccc(N2C(=O)c3cccc4c(O)ccc(c34)C2=O)cc1	17.2*	13.5	20.4	-5.1	-18.3	15.9*
Cc1ccc(NC(=O)CCC(=O)N2CCC(C)CC2)c([N+](=O)[O-])c1	-1.8	-2.1	-5.5	-3.5	-2.6	·
